# Compound activity from PubChem BioAssay.
# TDP1 cell CPT – growth inhibition of DT40 Tdp1-/-;hTDP1 cells with camptothecin (screen for TDP1 inhibitors); Potency, µM (titrated, usually from 46.2 µM), for the others: top-dose activity change, negative = growth inhibition, actives largely listed as inhibitors; chicken DT40 Tdp1-/-;hTDP1 cells + 20 nM CPT, ATP luminescence, 48 h; hit rate 12% among 420,000; also: potency is read from the fitted curve at half-maximal effect; nearly all actives have a fitted effect of over 55% in size
#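 Chicken DT40 Tdp1-/- cells complemented with human TDP1, 400 cells/well, exposed to compounds plus 20 nM camptothecin for at least 48 h at 37 C; viability read as ATP content by CellTiter-Glo luminescence.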
# TDP1 cell noCPT – qHTS for Inhibitors of human tyrosyl-DNA phosphodiesterase 1 (TDP1): qHTS in cells in absence of CPT | DT40 Tdp1-/- hTDP1 cells, no CPT, ATP luminescence, 48 h | Potency, µM (doses to about 46.2 µM), without a hit: top-dose activity change, negative = growth inhibition, usual class: inhibitors | hit rate 15% among 420,000; also: potency is read from the fitted curve at half-maximal effect; nearly all actives have a fitted effect of over 55% in size
#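 Luminescent ATP content (CellTiter-Glo) served as the growth readout. Knockout chicken DT40 cells expressing human TDP1 were exposed to compounds without camptothecin for a minimum 48 hr at 37 °C.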
# 12-LOX inh – inhibitors of human 12S-lipoxygenase ALOX12 | AID 1671190 | hit rate 1.1% among 580,000 | purified 12hLO, xylenol orange hydroperoxide absorbance | Potency, µM (highest dose often 108 µM), for the others: at the highest dose activity change, negative = inhibition, hits mostly inhibitors; also: potency is read from the fitted curve at half-maximal effect
# Target sequence (P18054 whole entry, looked up): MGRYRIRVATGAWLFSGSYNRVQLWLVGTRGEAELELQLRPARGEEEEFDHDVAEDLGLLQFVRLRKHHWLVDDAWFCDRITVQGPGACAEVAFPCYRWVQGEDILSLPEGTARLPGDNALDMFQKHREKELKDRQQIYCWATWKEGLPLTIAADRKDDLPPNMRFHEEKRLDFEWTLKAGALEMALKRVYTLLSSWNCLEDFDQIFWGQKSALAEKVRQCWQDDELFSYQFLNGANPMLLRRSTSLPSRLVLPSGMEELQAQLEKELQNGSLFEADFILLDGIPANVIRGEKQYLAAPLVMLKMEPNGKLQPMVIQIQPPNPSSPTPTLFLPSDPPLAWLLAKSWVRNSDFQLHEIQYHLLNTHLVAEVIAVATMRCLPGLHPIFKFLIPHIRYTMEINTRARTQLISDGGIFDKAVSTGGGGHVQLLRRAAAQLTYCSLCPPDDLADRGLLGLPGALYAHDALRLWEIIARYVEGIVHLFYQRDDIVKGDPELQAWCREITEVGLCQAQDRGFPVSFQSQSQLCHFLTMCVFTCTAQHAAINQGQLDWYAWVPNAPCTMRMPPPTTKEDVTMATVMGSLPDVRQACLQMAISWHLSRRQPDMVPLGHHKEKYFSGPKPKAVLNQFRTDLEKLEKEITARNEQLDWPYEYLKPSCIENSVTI
#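 Purified human 12hLO at 150 nM in 25 mM Hepes, 0.01% Triton X-100, pH 7.0, preincubated 15 min at room temperature with compound. Reaction started with 40 uM arachidonic acid, 30 min at room temperature. Hydroperoxide measured by Fe-xylenol orange, 573/405 nm absorbance ratio.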
# IL-1B inflam inh – inflammasome signaling inhibition, IL-1 beta readout | THP-1 LPS/ATP IL-1B secretion, AlphaLISA, 16 h; active compounds read low | activity change, % at 57.5 µM | hit rate 4.7% among 360,000 | AID 743279; in the data active = activity change below about -50%; inconclusive = mostly about -30% to -49%
#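 THP-1 cells pretreated 1 hr with compounds (up to 57.5 uM final), then stimulated with LPS (250 ng/mL final) plus ATP (1.25 mM final); secreted IL-1B measured by AlphaLISA after 16 hr, decreased signal indicating inhibition.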
# HT1080NT lethal – kills 2HG-producing HT-1080-NT fibrosarcoma cells. HT-1080-NT fibrosarcoma viability, CellTiter-Glo ATP luminescence, 48 h. Potency, µM (highest dose often 46.1 µM), without a hit: at the highest dose activity, negative = less viability, most hits filed as cytotoxic. hit rate 1.6% among 360,000;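 also: NT is the 2HG producing partner of a matched IDH1 knockdown line; potency is read from the fitted curve at half-maximal effect; 0% = DMSO-treated cells and -100% = media-only wells without cells; nearly all actives have a fitted effect of over 55% in size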
#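 Viability by CellTiter-Glo luminescence after 48 h compound exposure at 37C of HT-1080-NT cells (750/well, RPMI, 5% FBS). % activity scaled between DMSO wells and medium-only wells, then curve-fitted and categorized by curve class.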
# HT1080 IDH1KD tx – HT-1080 IDH1 knockdown cell toxicity (counter line) | HT-1080 IDH1 knockdown viability, ATP luminescence, 48 h | Potency, µM (highest dose often 46.1 µM), for inactives: at the top dose activity, negative = toxicity, hits mostly cytotoxic | hit rate 2% among 360,000 | AID 686971;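 also: potency is read from the fitted curve at half-maximal effect; 0% = DMSO wells and -100% = cell-free medium wells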
#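 IDH1KD HT-1080 cells, 750/well, RPMI + 5% FBS; compound pinned after 2 h settling; 48 h, 37 °C; CellTiter-Glo luminescence; % activity normalised to DMSO and no-cell wells; curves fitted, classed by r2 and efficacy.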
# * hit, by the source's call; ? = inconclusive; . = not tested or not shown; ! = a repeat was not active; [ ] = remark or other dose. Many of the other results were omitted from the sample, so hits are more common in it than they were. Unless noted, calls follow the shape of the dose curve; as a rule, active = well fitted curve in the direction sought with a large enough effect; inconclusive = small, poorly fitted or top-dose-only effect, or another doubt; inactive = no such curve, though single readings can be large; an effect the other way counts as inactive or inconclusive. Unless noted, % is scaled to controls: 0 for no effect and ±100 for the full control effect.
SMILES,TDP1 cell CPT,TDP1 cell noCPT,12-LOX inh,IL-1B inflam inh,HT1080NT lethal,HT1080 IDH1KD tx
CCCCn1c2ccc(F)cc2c2nnc(SCCN(CC)CC)nc21,21µM*,26µM*,-27%,.,.,.
COc1ccc(OC)c(C2CC(c3ccccc3)=NN2C(=S)Nc2ccccc2)c1 (stereo unspecified),3.7µM*,3.7µM*,30%,34,?,?
CCOC(=O)c1scc(-c2ccc(C)cc2)c1S(=O)(=O)Nc1cccc(CC)c1,12µM*,13µM*,-8%,.,.,.
CC1(c2ccccc2)N(Cc2ccccc2F)C(=O)OC12CCN(C(=O)COc1ccccc1C(N)=O)CC2 (stereo unspecified),.,.,1%,.,.,.
Cn1c2ccc(F)cc2c2nnc(SCCN3CCOCC3)nc21,1%,-16%,?,8,-7%,-4%
CCN(CC)c1ccc(C2Nc3cccc4cccc(c34)N2)cc1,?,16µM*,?,-8,-13%,-6%
COCCNc1nc2c(c(=O)n(C)c(=O)n2C)n1CCCc1ccccc1,15µM*,10µM*,-45%,24,1%,-1%
CN1CCC(CNC(=O)Nc2csc3ccccc23)CC1,-13%,-5%,40µM*,51,-14%,-2%
COc1ccc(S(=O)(=O)Oc2ccc3c(c2)O/C(=C\c2ccccc2)C3=O)cc1,.,.,-7%,.,.,.
C=CCCCCCCCCC=O,.,.,-4%[176 µM],.,.,.
CN(CC(=O)Nc1ccc(OC(F)(F)F)cc1)C(=O)c1ccccc1SCC(=O)N1CCCC1,23µM*,?,0%,-7,2%,-1%
OC(COc1ccc(OCC(O)CN2CCCCC2)cc1)CN1CCCCC1 (stereo unspecified),-25%,?,0%,?,-15%,-17%
CCn1cc(C(=O)N2CCN(c3cccc(Cl)c3)CC2)c2cc(OC)c(OC)cc2c1=O,16µM*,23µM*,-30%,-2,?,?
O=C(CCS(=O)(=O)c1ccc2c(c1)NC(=O)CS2)NCc1ccccc1,.,.,-6%,.,.,.
O=C1c2cc(Cl)ccc2OC2(CCNCC2)C12CC(c1ccccc1)=NO2 (stereo unspecified),21µM*,16µM*,-4%,?,-11%,-2%
COC(=O)C1=C(C)N(Cc2ccc(Cl)cc2)C(=S)NC1c1ccc(OC)cc1 (stereo unspecified),.,.,40µM*,.,.,.
C=CCC[C@H](Cc1ccc(F)cc1)C(=O)OC[C@@H](C)NC(=O)[C@H](CC=C)CC(=O)N(CCO)Cc1ccccc1,15µM*,18µM*,-33%,0,0%,-2%
O=C(CC1SC(N2CCCC2)=NC1=O)Nc1ccc(C(=O)NCc2ccccc2F)cc1 (stereo unspecified),-2%,3%,12%,2,0%,2%
COc1cccc(C(=O)Nc2ccc(C3(C)CC=NO3)cc2)c1 (stereo unspecified),.,.,32%,.,.,.
O=C(Cn1c(=O)n(Cc2ccccc2)c(=O)c2oc3ccccc3c21)Nc1ccc(Cl)cc1,?,18µM*,-15%,.,.,.
CC(C)NC(=S)NN=C1CCCCCC1,.,.,-21%,.,.,.
COc1cc(OC)c(OC)cc1/C=C1\Oc2cc(OC(=O)c3ccc(C(C)(C)C)cc3)ccc2C1=O,.,.,-6%,.,.,.
CC(C)(C)OC(=O)N1CCC(c2c(C(=O)N3CCCCC3)cnn2-c2cccc(F)c2)CC1,4%,-6%,-16%,.,.,.
COCCN1CC2(CCC1=O)CCN(c1nc(C(C)C)ccc1C#N)CC2,.,.,37%,.,.,.
COc1cc(OC)cc(C(=O)NC(=S)NCc2ccco2)c1,?,?,?,-6,18µM*,?
SMILES,TDP1 cell CPT,TDP1 cell noCPT,12-LOX inh,IL-1B inflam inh,HT1080NT lethal,HT1080 IDH1KD tx
COc1ccc(C(=O)/C=C/c2ccc(C#N)cc2)cc1F,.,.,45%,.,.,.
CC(C)(C)C(=O)c1cn(CCOc2ccc(F)cc2)c2ccccc12,.,.,-7%,.,.,.
CCCc1cc(=O)n2[nH]c(-c3ccc(C)cc3)nc2n1,-16%,0%,-15%,.,.,.
Cc1ccc(S(=O)(=O)N2CCCOC2CNC(=O)C(=O)NCCc2c[nH]c3ccccc23)cc1 (stereo unspecified),15µM*,18µM*,7%,-60*,-14%,-16%
CC(C)CCNCCCCCN,.,.,-28%,.,.,.
O=C(Nc1ccccc1)N1CCCC(c2nc(CCOc3ccc(F)cc3)no2)C1 (stereo unspecified),.,.,53%,.,.,.
CNCC[C@@H](Oc1ccccc1C)c1ccccc1,?,24µM*,?,?,?,?
Cc1cc(C(=O)CSc2n[nH]c(N)n2)c(C)n1-c1ccccc1,?,-21%,-9%,-8,-24%,?
COc1ccc(C(=O)NC(=S)NC(C)(C)C)cc1Br,?,23µM*,8.9µM*,-27,4%,-5%
CCN(CC)Cc1ccc(CNC(=O)c2nccnc2N)cc1,.,.,2%,.,.,.
O=C(c1ccc(F)c(F)c1)N1CCN(C(=O)c2nnn3c2COC(c2ccc(Cl)cc2)C3)CC1 (stereo unspecified),.,.,5%,.,.,.
CSc1ccc(CN2C(=O)C(F)(F)Oc3c(C(C)=O)cccc32)cc1,18µM*,16µM*,.,-7,-1%,-1%
COc1ccc(NC(=O)CN2C(=O)NC3(CCC(C(C)(C)C)CC3)C2=O)c(OC)c1 (stereo unspecified),.,.,0%,.,.,.
CS(=O)(=O)c1ccc(Cl)c(C(=O)Nc2ccc3nc(N4CCOCC4)sc3c2)c1,?,?,27%,35,-7%,-12%
CCc1ccccc1Nc1ncnc2c1cnn2-c1ccc(C)cc1C,?,18µM*,?,.,.,.
CN(C)c1ccc(C(=O)N2CCC3(CC2)NC(=O)N(c2ccccc2)N3)cc1,.,.,2.8µM*,.,.,.
Cc1cc(C(=O)CSc2nnc3ccccn23)c(C)n1-c1ccccc1,?,23µM*,0%,5,-2%,-3%
Oc1cccc(/C=N/Nc2cccc3cccnc23)c1,?,?,?,-75*,?,?
OC1C(O)C(O)C(O)C(O)C1O (stereo unspecified),15µM*!,?,2%,11,?,5%
CN(C)c1ccc(-c2ccc3ncnc(NC4CC4)c3c2)cc1,8.2µM*,13µM*,-25%,.,.,.
COC(=O)C1=C(C)NC(C)=C(C(=O)OCCCN2CCC(c3ccccc3)(c3ccccc3)CC2)C1c1cccc([N+](=O)[O-])c1 (stereo unspecified),18µM*,11µM*,?,.,.,.
